Values joined by “and” are separate entries in the source; they are usually repeats but may differ in a detail not shown here. Equal entries are not always repeated. Out of some 5,500 compounds screened, about 2,000 (36%) were called active. Another 18% or so got no clear call; they are omitted. Cut-off read from the data, not from the text of the source: active = normalized growth mostly below about 0.91 (no sharp cut-off); inconclusive = no clear call, values can overlap the other calls; inactive = mostly above about 0.92. This is one part of the list.
Experiment: chemical genetic growth profiling, strain panel (AID 1159580);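 note: tested at 20 µM; growth read once vehicle control cultures reached saturation at 30 °C; 1 = growth at the plate median or of vehicle wells; lower values mean less growth of the strain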
Conditions: S. cerevisiae deletion strains, growth OD
[1] = locus YAL013W, strain DEP1, stronger effect = lower value
[2] = locus YGR078C, strain PAC10, stronger effect = lower value
[3] = locus YMR263W, strain SAP30, stronger effect = lower value
[4] = locus YPL055C, strain LGE1, stronger effect = lower value
[5] = locus YPL241C, strain CIN2, stronger effect = lower value

Measured: normalized growth

CNC(CC(=O)O)C(=O)O (centres undefined)
inactive: [1] 1.02 | locus YAL040C, strain CLN3, stronger effect = lower value 1.02 | locus YCL061C, strain MRC1 (second series), stronger effect = lower value 1.02 | locus YDR150W, strain NUM1, stronger effect = lower value 1.03 | locus YDR363W, strain ESC2, stronger effect = lower value 1 | locus YER002W, strain NOP16, stronger effect = lower value 1 | [2] 1.02 | [3] 1.01 | locus YMR307W, strain GAS1, stronger effect = lower value 1.02 | locus YNL175C, strain NOP13, stronger effect = lower value 1.01 | locus YNL197C, strain WHI3, stronger effect = lower value 1 | locus YNL224C, strain SQS1, stronger effect = lower value 1.01 | locus YOR083W, strain WHI5 (second series), stronger effect = lower value 1.05 | [4] 1.02 | [5] 1.03

CCOC(=O)c1c(N=Cc2cc(Br)c(Br)cc2O)sc2c1CCCC2
0.963 (inactive) and 0.697 (active): locus YDL101C, strain DUN1, stronger effect = lower value
active: [1] 0.131 | locus YBR229C, strain ROT2, stronger effect = lower value 0.542 | locus YDL214C, strain PRR2, stronger effect = lower value 0.667 | locus YDR477W, strain SNF1, stronger effect = lower value 0.595 | locus YEL061C, strain CIN8, stronger effect = lower value 0.265 | locus YER123W, strain YCK3, stronger effect = lower value 0.541 | locus YER133W, strain GLC7, stronger effect = lower value 0.696 | locus YGR040W, strain KSS1, stronger effect = lower value 0.612 | locus YGR052W, strain FMP48, stronger effect = lower value 0.45 | [2] 0.241 | locus YGR092W, strain DBF2, stronger effect = lower value 0.173 | locus YHR030C, strain SLT2, stronger effect = lower value 0.211 and 0.239 | locus YHR079C, strain IRE1, stronger effect = lower value 0.262 | locus YHR082C, strain KSP1, stronger effect = lower value 0.368 | locus YHR087W, strain rtc3, stronger effect = lower value 0.554 | locus YHR205W, strain SCH9, stronger effect = lower value 0.458 | locus YJL095W, strain BCK1, stronger effect = lower value 0.314 | locus YJL157C, strain FAR1, stronger effect = lower value 0.589 | locus YJR043C, strain POL32, stronger effect = lower value 0.318 | locus YJR066W, strain TOR1, stronger effect = lower value 0.38 | locus YJR075W, strain HOC1, stronger effect = lower value 0.769 | locus YKL048C, strain ELM1, stronger effect = lower value 0.629 | locus YKL067W, strain YNK1, stronger effect = lower value 0.674 | locus YKL101W, strain HSL1, stronger effect = lower value 0.555 | locus YKL203C, strain TOR2, stronger effect = lower value 0.614 | locus YLR039C, strain RIC1, stronger effect = lower value 0.164 | locus YLR058C, strain SHM2 (second series), stronger effect = lower value 0.916 | locus YLR085C, strain ARP6, stronger effect = lower value 0.118 | locus YLR113W, strain HOG1, stronger effect = lower value 0.475 | locus YLR133W, strain CKI1, stronger effect = lower value 0.608 | locus YLR262C, strain YPT6, stronger effect = lower value 0.17 | locus YLR403W, strain SFP1, stronger effect = lower value 0.525 | locus YML070W, strain DAK1, stronger effect = lower value 0.576 | locus YML094W, strain GIM5, stronger effect = lower value 0.442 | locus YMR205C, strain PFK2 (second series), stronger effect = lower value 0.635 | locus YMR219W, strain ESC1, stronger effect = lower value 0.83 | [3] 0.162 | locus YNL020C, strain ARK1, stronger effect = lower value 0.51 | locus YNL153C, strain GIM3, stronger effect = lower value 0.511 | locus YNL183C, strain NPR1, stronger effect = lower value 0.468 | locus YNL298W, strain CLA4 (second series), stronger effect = lower value 0.652 | locus YNL307C, strain MCK1 (second series), stronger effect = lower value 0.314 | locus YNL322C, strain KRE1, stronger effect = lower value 0.714 | locus YNR030W, strain Alg12, stronger effect = lower value 0.533 | locus YOL006C, strain TOP1, stronger effect = lower value 0.209 | locus YOL136C, strain PFK27, stronger effect = lower value 0.577 | locus YOR061W, strain CKA2, stronger effect = lower value 0.383 | locus YOR119C, strain RIO1, stronger effect = lower value 0.63 | locus YOR231W, strain MKK1, stronger effect = lower value 0.335 | locus YPL031C, strain PHO85, stronger effect = lower value 0.561 | [4] 0.113 | locus YPL153C, strain RAD53, stronger effect = lower value 0.511 | locus YPL204W, strain HRR25, stronger effect = lower value 0.575 | [5] 0.558 | locus YPL256C, strain CLN2, stronger effect = lower value 0.458 | locus YPR135W, strain CTF4, stronger effect = lower value 0.635
inactive: locus YAR019C, strain CDC15, stronger effect = lower value 0.975 | locus YBL105C, strain PKC1, stronger effect = lower value 0.97 | locus YBR135W, strain CKS1, stronger effect = lower value 0.968 | locus YBR136W, strain MEC1, stronger effect = lower value 0.97 | locus YBR160W, strain CDC28, stronger effect = lower value 0.976 | locus YDL017W, strain CDC7, stronger effect = lower value 0.976 | locus YDL028C, strain MPS1, stronger effect = lower value 0.956 | locus YDL108W, strain KIN28, stronger effect = lower value 0.959 | locus YDL132W, strain cdc53, stronger effect = lower value 0.964 | locus YDR052C, strain DBF4, stronger effect = lower value 0.971 | locus YDR054C, strain cdc34, stronger effect = lower value 0.97 | locus YDR226W, strain ADK1, stronger effect = lower value 0.975 | locus YFL009W, strain cdc4, stronger effect = lower value 0.983 | locus YFL029C, strain CAK1, stronger effect = lower value 0.977 | locus YFR003C, strain YPI1, stronger effect = lower value 0.961 | locus YFR019W, strain FAB1, stronger effect = lower value 0.804 | locus YFR028C, strain CDC14, stronger effect = lower value 0.982 | locus YGR229C, strain SMI1, stronger effect = lower value 0.969 | locus YIL147C, strain SLN1, stronger effect = lower value 0.96 | locus YJL128C, strain PBS2, stronger effect = lower value 0.959 | locus YJR016C, strain ILV3, stronger effect = lower value 0.968 | locus YJR066W, strain TOR1 (second series), stronger effect = lower value 0.724 | locus YKL193C, strain SDS22, stronger effect = lower value 0.964 | locus YMR001C, strain CDC5, stronger effect = lower value 0.975 | locus YMR277W, strain FCP1, stronger effect = lower value 0.968 | locus YNL006W, strain LST8, stronger effect = lower value 0.976 | locus YNL161W, strain CBK1, stronger effect = lower value 0.981 | locus YNL207W, strain RIO2, stronger effect = lower value 0.969 | locus YNL222W, strain SSU72, stronger effect = lower value 0.974 | locus YOL078W, strain AVO1, stronger effect = lower value 0.967 | locus YOR329C, strain SCD5, stronger effect = lower value 0.974 | locus YPL209C, strain IPL1, stronger effect = lower value 0.975 | locus YPR025C, strain CCL1, stronger effect = lower value 0.981 | locus YPR106W, strain ISR1, stronger effect = lower value 0.968 | locus YPR111W, strain DBF20, stronger effect = lower value 0.964 | strain NNK1, stronger effect = lower value 0.96 | strain TSCII, stronger effect = lower value 0.971

Reference: PubChem BioAssay AID1159580 (chemical genetic matrix, 2015)
